Measurements taken from PMC4552634, “A New Set of Chemical Starting Points with Plasmodium falciparum Transmission-Blocking Potential for Antimalarial Drug Discovery” (PLoS ONE, 2015).
Among all 13,000 compounds or so, about 3,200 (25%) showed an effect of 50% or more. This is one part of the list.

The compounds below were run on P. falciparum stage V gametocytes. Conditions: 48 h, 5 µM; inhibitor.
Parameters: BacTiter-Glo ATP luminescence viability of purified stage V gametocytes in 384-well plates, per cent inhibition versus DMSO
`Oc1ccc2[nH]cc(C3CCN(CCCCCCCCCN4CCC(c5c[nH]c6ccc(O)cc56)CC4)CC3)c2c1` [TCMDC-139003] was tested, and the “% Inhibition” value was 74.24%. In the case of `CC(C)C[C@H]1C(=O)N[C@H](C2Cc3ccccc3C2)C(=O)N1[C@@H](C(=O)Nc1ccccc1OCc1ccccc1)c1ccc(F)cc1F` [TCMDC-138775], the “% Inhibition” value is reported as -10.16%. In the case of `CCOC(=O)c1sc(C(C)Nc2ccccc2)nc1-c1ccccc1` (stereo not drawn) [TCMDC-135642], the “% Inhibition” value is reported as 18.56%. `CN(C)CCOc1ccc2c(c1)OC(C)(C)C=C2c1cccc2ccccc12` [TCMDC-131402] was tested, and the “% Inhibition” value was -10.44%. In the case of `O=C(CSc1nc2ccc([N+](=O)[O-])cc2s1)Nc1ccccc1-c1ccccc1` [TCMDC-124341], the “% Inhibition” value is reported as 43.04%. In the case of `CC(C)(CNC(=O)[C@H]1CCCCN1)c1nc(-c2ccc(Cl)c(O)c2)c(-c2ccncc2)[nH]1` [TCMDC-141070], the “% Inhibition” value is reported as -44.74%. With `CCc1cc2c(cc1CC)CC(NC[C@@H](O)c1ccc(O)c3[nH]c(=O)ccc13)C2` [TCMDC-138894] the “% Inhibition” value was -46.2%. In the case of `O=C(Nc1ccc(OC2CCN(Cc3ccc(F)cc3)C2)c(Cl)c1)c1ccsc1` (stereo not drawn) [TCMDC-133756], the “% Inhibition” value is reported as -6.821%. With `Cc1ccn2c(C(=O)N3CCN(c4cccc5c4nc(-c4ccoc4)n5Cc4ccccn4)CC3)c(C)nc2c1` [TCMDC-134556] the “% Inhibition” value was -25.5%. With `CCN1C(=O)C(CC(=O)Nc2cccc(Cl)c2)N(Cc2ccc(OC)c(OC)c2)C1=S` (stereo not drawn) [TCMDC-123795] the “% Inhibition” value was 79.41%. For `O=[N+]([O-])c1cccc(CNCC2CCN(Cc3ccc(C(F)(F)F)cc3)CC2)c1` [TCMDC-141209], the “% Inhibition” value was 21.63%. For `FC(F)(F)Oc1ccc(Nc2cc(-c3ccncc3)nc(-c3cccnc3)n2)cc1` [TCMDC-125416], the “% Inhibition” value was 22.38%. For `CC(C)(C)c1ccc2nc(-c3ccc(C(=O)NC4CCN(Cc5ccccc5)CC4)s3)[nH]c2c1` [TCMDC-140514], the “% Inhibition” value was 58.98%. In the case of `CCCOc1ccc(OCCCON2C(N)=NC(N)=NC2(C)C)cc1` [TCMDC-131737], the “% Inhibition” value is reported as 9.517%. For `CC(C)(C)c1ccc(CNC(=O)/C=C/c2ccc(CNC3CCNCC3)cc2)cc1` [TCMDC-140773], the “% Inhibition” value was 88.02%. For `O=C(Nc1cccc(CN2CCCN(Cc3ccc4c(c3)OCO4)CC2)c1)c1ccc(-c2ccccc2)cc1` [TCMDC-134593], the “% Inhibition” value was -55.86%. `Cc1ccc(Nc2nc3cc(Nc4ccnc(Nc5ccc(CS(C)(=O)=O)cc5)n4)ccc3o2)cc1` [TCMDC-141799] was tested, and the “% Inhibition” value was 11.69%. In the case of `Oc1ccc(CCNCCCCCCNCCc2ccc(Br)cc2)cc1O` [TCMDC-131263], the “% Inhibition” value is reported as 95.59%. With `OC1CCN(c2cc(-c3ccccn3)nc(-c3ccccn3)n2)CC1` [TCMDC-123786] the “% Inhibition” value was 41.56%. `COc1ccc(N2CCN(CCCCNC(=O)c3ccc(NC(=O)c4cc(C(F)(F)F)cc(C(F)(F)F)c4)cc3)CC2)c(OC)c1` [TCMDC-138227] was tested, and the “% Inhibition” value was 7.888%. For `Nc1ncc(-c2ccc(S(=O)(=O)Nc3ccc(C(=O)N[C@@H](CCC(=O)O)C(=O)O)cc3)cc2)c(=O)[nH]1` [TCMDC-137342], the “% Inhibition” value was -1.262%. `CC(C)NC(=O)c1cccc(-c2ccc(OCCN3CCCC3c3cc4ccccc4[nH]3)cc2)c1` (stereo not drawn) [TCMDC-134385] was tested, and the “% Inhibition” value was -6.463%. `Cc1ccc(Oc2c(-c3ccccc3CN3CCCC3CN(C)C)cnn(C)c2=O)cn1` (stereo not drawn) [TCMDC-135100] was tested, and the “% Inhibition” value was -4.022%. With `O=C(Nc1ccc(-c2ccc(-c3nc4ccccc4[nH]3)s2)cc1)Nc1ccc(F)c(F)c1F` [TCMDC-133236] the “% Inhibition” value was -3.503%. With `COc1c(C2CCN(CCCCNC(=O)c3cc(-c4ccc(C#N)cc4)n[nH]3)CC2)ccc2c1CCCC2` [TCMDC-134659] the “% Inhibition” value was -32.94%. With `COc1ccc(-c2nonc2NC(=O)c2cccc(Cl)c2)cc1OC` [TCMDC-125401] the “% Inhibition” value was 22.75%. With `CCc1c[nH]c2c(N3CCCC3=O)cc(C(=O)N[C@@H](Cc3ccccc3)[C@H](O)CNC3CCCCC3)cc12` [TCMDC-135024] the “% Inhibition” value was 43.33%. In the case of `Cc1cccc2nc(-c3ccc(-c4ccc(CN5CCC(CO)CC5)cc4)s3)[nH]c12.O=C(O)C(F)(F)F` [TCMDC-133128], the “% Inhibition” value is reported as -12.48%. `Cc1cc(NCC(c2ccccc2)c2ccccc2)nc(NCc2ccc(C(F)(F)F)cc2)n1` [TCMDC-138302] was tested, and the “% Inhibition” value was 69.12%. For `COc1ccc2c(=O)c(I)c(C)[nH]c2c1` [TCMDC-138141], the “% Inhibition” value was 64.56%. For `O=C(CCC1CCCCC1=O)c1ccccc1` (stereo not drawn) [TCMDC-125845], the “% Inhibition” value was 5.946%. `CS(=O)(=O)c1ccccc1CNC(=O)c1ccc(-c2cccc(-c3nc4cc(C(F)(F)F)ccc4[nH]3)c2)cc1` [TCMDC-132504] was tested, and the “% Inhibition” value was -46.91%. `O=C(NCCN1CCCC1)c1cccc(-c2ccc(-c3nc4ccc(F)cc4[nH]3)cc2)c1` [TCMDC-132325] was tested, and the “% Inhibition” value was -16.55%. In the case of `COc1ccc(-c2cccc(NC(=O)c3cccs3)c2)cc1CN1CCCN(C)CC1` [TCMDC-132600], the “% Inhibition” value is reported as 87.2%. With `CC(=O)N(C)c1cccc(C(=O)Nc2cccc(-c3cccc(-c4nc5ccc(C(F)(F)F)cc5[nH]4)c3)c2)c1` [TCMDC-137069] the “% Inhibition” value was 42.31%. For `COc1ccc(CNCc2ccccc2)cc1-c1ccc(S(=O)(=O)NCCN2CCCC2)c(F)c1` [TCMDC-132265], the “% Inhibition” value was 101.3%. In the case of `CC(=O)c1sc2ccccc2c1O` [TCMDC-125829], the “% Inhibition” value is reported as 14.25%. In the case of `CS(=O)(=O)c1ccc(CNCc2cccc(-c3ccc(-c4nc5ccc(C(F)(F)F)cc5[nH]4)cc3)c2)cc1` [TCMDC-132902], the “% Inhibition” value is reported as -71.66%. With `COc1ccccc1/C=C/C(=O)NC1CCC(CCN2CCc3ccc(-c4cc(C)no4)cc3CC2)CC1` (stereo not drawn) [TCMDC-139975] the “% Inhibition” value was 80.37%. In the case of `CCCCC1(c2ccc(F)cc2)NC(=O)N(CC(=O)c2cc(C)n(Cc3ccco3)c2C)C1=O` (stereo not drawn) [TCMDC-125119], the “% Inhibition” value is reported as 0.3946%. With `Cc1cccc2nc(-c3ccc(-c4cccc(CNCCNC(=O)c5ccnn5C)c4)s3)[nH]c12.O=C(O)C(F)(F)F` [TCMDC-133015] the “% Inhibition” value was -0.5354%. For `COc1ccc(CN2CCC(CNCCc3ccccc3Oc3ccccc3)CC2)cc1` [TCMDC-141350], the “% Inhibition” value was 98.78%. With `Cc1cccc2nc(-c3cccc(-c4ccc(C(=O)NCc5nccn5C)cc4)c3)[nH]c12` [TCMDC-132356] the “% Inhibition” value was 7.308%. With `O=c1cc(NCCCCNCc2ccc(Br)c(Br)c2)[nH]c2ccccc12` [TCMDC-139308] the “% Inhibition” value was -72.79%. For `COC(=O)c1cc(C(O)CNC(C)CCc2cccc(F)c2)ccc1O` (stereo not drawn) [TCMDC-131242], the “% Inhibition” value was 17.15%. For `O=[N+]([O-])c1cccc(CNC2CCN(Cc3ccc(-c4ccccc4)cc3)CC2)c1` [TCMDC-141203], the “% Inhibition” value was 57.53%. With `Nc1c(Cl)cc(C(O)CNCCCCCCOCCC=C2CCOCC2)cc1Cl` (stereo not drawn) [TCMDC-132097] the “% Inhibition” value was 35.85%. `CC1CCCC(NCc2c(O)ccc3ccccc23)C1` (stereo not drawn) [TCMDC-137601] was tested, and the “% Inhibition” value was 28.2%. With `O=C(NNC(=O)c1ccc(CCN2CCC(c3nc(COCC(F)(F)F)c(-c4ccc(F)cc4)o3)CC2)cc1)Nc1ccc(Oc2ccccc2)cc1` [TCMDC-131906] the “% Inhibition” value was -12.54%. With `O=S(=O)(NCCN1CCCC1)c1ccc(-c2ccc(CNCc3ccc(F)cc3)cc2)s1` [TCMDC-132284] the “% Inhibition” value was 66.59%. In the case of `C[C@H](N[C@H]1CCCc2c1[nH]c1ccc(Br)cc21)c1ccccc1` [TCMDC-138915], the “% Inhibition” value is reported as -58.95%.
